Screens: PubChem, National Center for Advancing Translational Sciences (NCATS)
Cruzain inh Det = blocks cruzain activity in presence of Triton detergent; Potency, µM, most hits filed as inhibitors; hit rate 0.43% among 200,000; P25779; purified cruzain, Z-FR-AMC fluorescence, 0.01% Triton; further: nearly all actives have a fitted effect of over 40% in size
Target sequence (P25779 123-467 limits assumed): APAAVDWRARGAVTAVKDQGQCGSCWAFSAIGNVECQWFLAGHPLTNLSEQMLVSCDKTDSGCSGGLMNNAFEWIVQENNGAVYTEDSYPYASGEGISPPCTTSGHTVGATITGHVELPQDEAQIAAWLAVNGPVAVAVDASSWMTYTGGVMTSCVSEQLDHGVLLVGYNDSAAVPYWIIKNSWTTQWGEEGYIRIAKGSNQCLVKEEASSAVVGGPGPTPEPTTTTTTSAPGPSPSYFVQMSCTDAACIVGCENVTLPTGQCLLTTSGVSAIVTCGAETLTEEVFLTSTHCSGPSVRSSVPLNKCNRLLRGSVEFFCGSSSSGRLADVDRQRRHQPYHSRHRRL
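Read-out: AMC fluorescence (360 nm excitation, 450 nm emission), four reads over 2 min, first-to-third difference used. Conditions: cruzain 1.5 nM, Z-FR-AMC 2 uM, pH 5.5 acetate, 5 mM DTT, 0.01% Triton X-100.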
Cruzain noTriton = inhibitors of Trypanosoma cruzi cruzain without detergent | P25779 | purified cruzain, Z-FR-AMC fluorescence, no detergent | Potency, µM, most hits filed as inhibitors | hit rate 2.3% among 200,000 | AID 1476; further: nearly all actives have a fitted effect of over 40% in size
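Detergent-free condition (0.00005% Triton X-100) in acetate buffer pH 5.5 with DTT. 1.5 nM enzyme and compound were pre-mixed 15 min, then 2 uM Z-FR-AMC substrate added; reaction progress from fluorescence change between first and third reads (60 s).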
Of the large screens only hits and unclear results are named; the others gave an inactive call. Only some compounds are listed: those with a hit (about 2.5% of all), similar ones and a draw of the others. The call rests on the fitted dose curve; in most records, active means well fitted curve in the direction sought with a large enough effect; inconclusive means small, poorly fitted or top-dose-only effect, or another doubt; inactive means no such curve, though single readings can be large; an effect the other way counts as inactive or inconclusive.

Cc1ccc(Nc2c(-c3ccc(N4CCOCC4)cc3)nc3c(C)cccn23)cc1	none
CCSc1nnc(NC(=O)C2Cc3ccccc3CN2S(=O)(=O)CC)s1 (centres undefined)	none
Nc1ccc(N)c(Cl)c1	none
O=C(NCc1ccc(Cl)cc1)c1cc2ccc3cccnc3c2[nH]1	Cruzain noTriton 25µM
Cc1ccc(S(=O)(=O)Nc2cc3c(C(=O)OCc4ccccc4)c(C)oc3c3ccccc23)c(C)c1	Cruzain noTriton 5µM
OC(CNCCC1C=Nc2ccccc21)Cn1c2ccc(Cl)cc2c2cc(Cl)ccc21 (centres undefined)	Cruzain noTriton 6.3µM
COc1cccc(NC(=O)C(=O)NCCc2csc(-c3ccc(C(F)(F)F)cc3)n2)c1	none
CCN(CC)c1ccc(/C=N/NS(=O)(=O)c2ccc(C)c([N+](=O)[O-])c2)cc1	none
O=C(Oc1ccc(N(Cc2cccs2)C2=NS(=O)(=O)c3ccccc32)cc1)c1ccco1	none
O=C(Nc1ccc2c(c1)oc1ccccc12)c1ccc2c(c1)OCO2	Cruzain noTriton inconclusive
Cc1nc(/N=C(\N)NC(=O)N2c3ccccc3Sc3ccccc32)nc2ccccc12	Cruzain noTriton 7.94µM
COc1ccc(Cn2nnnc2C(c2cccs2)N2CCN(c3ccccc3)CC2)cc1 (centres undefined)	none
CCCCn1c(SCC(=O)Nc2ccc(OCC)cc2)nc2ccsc2c1=O	none
COc1ccc(C)cc1NC(=O)C(OC(=O)CNC(=O)c1ccc(Oc2ccccc2)cc1)c1ccccc1 (centres undefined)	Cruzain noTriton inconclusive
CCCOc1ccc(C(=O)Nc2nc(C)c(Cc3ccc4c(c3)OCO4)s2)cc1	none
COc1ccc(C)cc1NC(=O)CSc1nnc(-c2ccc(C)cc2)o1	none
CC(/C=N/NC(=O)c1cc(-c2ccccc2)nc2ccccc12)=C\c1ccco1	Cruzain noTriton inconclusive
O=C(NC1CCCC1)C(c1ccsc1)N(C(=O)Cc1cccs1)c1ccccc1 (centres undefined)	Cruzain noTriton 10µM
CCn1cc(C(=O)OCC(=O)Nc2cccc(C(C)=O)c2)c(=O)c2ccc(C)nc21	none
Cn1c(NC(=S)Nc2ccccc2)nc2ccccc21	Cruzain noTriton inconclusive
N#C/C(=C\c1cc([N+](=O)[O-])c(N2CCOCC2)cc1N1CCOCC1)c1nc2ccccc2[nH]1	Cruzain noTriton inconclusive
CCc1nnc(NC(=O)c2ccc(Cl)c(S(=O)(=O)N3CCc4ccccc43)c2)s1	Cruzain noTriton 12.6µM
Nc1ccc(N2CCN(c3ncc(C(F)(F)F)cc3Cl)CC2)c(C(F)(F)F)c1	none
COc1ccc(CCNC(=O)c2cc(=O)[nH]c3ccc(S(=O)(=O)N4CCCCC4C)cc23)cc1OC (centres undefined)	Cruzain noTriton inconclusive
O=C(NCc1ccncc1)Nc1cccc(Cl)c1	none
Cn1c(=O)c2c(nc(N/N=C/c3ccc(OC(=O)c4ccco4)cc3)n2Cc2ccccc2Cl)n(C)c1=O	Cruzain inh Det inconclusive, Cruzain noTriton 32µM
COc1ccc(N2C(=O)C(Cl)=C(N3CCN(Cc4ccccc4)CC3)C2=O)cc1	Cruzain inh Det 17.8µM
Cc1cc(N/N=C/c2c(O)ccc3ccccc23)nc(-c2ccccc2O)n1	Cruzain noTriton 16µM
Oc1ccc(Cl)cc1C=Nc1cnc2ccccc2c1	none
COc1cccc(NC(=O)C(=O)N/N=C/c2cc(C)n(-c3ccc(Cl)c(Cl)c3)c2C)c1	Cruzain noTriton 16µM
Cc1c([N+](=O)[O-])cc(C(=O)Oc2ccc(Br)cc2C(=S)N2CCCCC2)cc1[N+](=O)[O-]	Cruzain noTriton 25µM
Cc1ccc(NC(=O)N2CCC(n3c(C)nc4cccnc43)CC2)c(Cl)c1	none
Cc1cc(C=O)c(C)n1-c1sc2c(c1C(=O)O)CCCC2	none
COc1ccc(/C=N/Nc2ccc([N+](=O)[O-])cc2)cc1Cn1cc([N+](=O)[O-])cn1	Cruzain noTriton 20µM
CC1Cc2ccccc2N1Cc1nc2scc(-c3cccs3)c2c(=O)[nH]1 (centres undefined)	Cruzain noTriton 16µM
CCOC(=O)C1=C(Cc2ccc(Cl)cc2)C(=O)c2ccccc2C1=O	Cruzain noTriton 16µM
CCOC(=O)c1cc2c(=O)n3cccc(C)c3nc2n(Cc2ccco2)c1=NC(=O)c1cccnc1	Cruzain noTriton inconclusive
C[C@@]12C[C@H](O)C3[C@H](CCC4=CC(=O)CC[C@]43C)[C@H]1CC[C@@H]2c1csc(N)n1 (some centres undefined)	none
O=c1c2[nH]c3ccc(Cl)cc3c2ncn1CCN1CCCCC1	none
O=C(CSc1nc(-c2ccc(F)cc2)[nH]c1-c1ccc(F)cc1)Nc1ccc2c(c1)OCO2	none
Cc1ccccc1OCC(=O)Nc1ccc(-c2nc3cc(Cl)cc(Cl)c3o2)cc1	none
CC(=O)Nc1ccc(Cl)c(C(N)=O)c1	none
N#C/C(C(=O)NCc1ccccc1)=C1/N=C(NC(=O)c2cccs2)c2ccccc21	Cruzain noTriton 25.1µM
Cc1ccc(Cn2cc(CCC(=O)NCC(C)c3ccccc3)c3ccccc32)cc1 (centres undefined)	none
CCOc1ccccc1CNC(=O)c1ccc(NC(=O)N2CCSc3ncccc32)cc1	none
